The target in assay [1] is Insulin-degrading enzyme (Homo sapiens) (UniProt P14735). As to the kind of experiment: human IDE inhibitors in live cells, confirmation, fluorescence polarization, HEK cells, FAbetaB substrate (AID 435028;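 active = mean inhibition across triplicate wells above the cutoff set by the earlier primary insulin-degrading enzyme screen, cut at about 16% in these data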;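 note: 0% = DMSO wells and 100% = 60 µM reference IDE inhibitor Ii1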). The conditions noted are these: FAbetaB cleavage, at 5.59 µM, stronger effect = higher value. In general terms: Polarisation of emitted light reports the rotation of a fluorescent probe.

Assay [2] is described as follows: cytotoxicity in HEK cells, cytotoxicity control for IDE inhibitor project, cell-based, luminescence (AID 449730; in the data active = inhibition above about 22%;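 note: 0% = vehicle wells and 100% = reference cytotoxic drug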). To be noted: HEK293 cytotoxicity, ATP luminescence; at 5.59 µM; stronger effect = higher value.
For assay [3], the system named is DAF-12 nuclear receptor (Heterodera glycines), GAL4-LBD fusion. As to the kind of experiment: H. glycines DAF-12 receptor agonists, confirmation, cell-based, luminescence, HEK293, GAL4-LBD fusion (AID 743050;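 active = mean activation over triplicate wells above the hit cutoff derived from the earlier primary screen, cut at about 11% in these data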;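 note: 0% = DMSO low control and 100% = 2 mM sodium butyrate high control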). The conditions noted are these: HEK293 GAL4-hgDAF12 luciferase reporter, agonist mode; at 6.8 µM; stronger effect = higher value; percent of butyrate response. (In general: In a reporter assay the amount or activity of a reporter protein is the signal.)

For assay [4], the target named is Oxysterols receptor LXR-beta (Homo sapiens) (UniProt P55055). As to the kind of experiment: LXR agonists, Gal4 luciferase reporter, confirmation, counter-screen for hgDAF-12 agonist project, cell-based, luminescence, HEK293, H. glycines campaign (AID 743051;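 active = mean activation of the triplicate above a set limit carried over from the primary screen, none filed active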). To be noted: 24 h, at 6.8 µM, stronger effect = higher value.
In assay [5] the target is Platelet-activating factor acetylhydrolase (Homo sapiens) (UniProt Q13093). As to the kind of experiment: pPAFAH (PLA2G7) enzyme inhibitors, confirmation, biochemical, fluorescence polarization, human (AID 463230).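 Note: 0% = enzyme with DMSO and 100% = wells lacking pPAFAH enzyme.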 The conditions noted are these: recombinant pPAFAH, FP-Rh probe fluorescence polarization; at 3.39 µM; stronger effect = higher value.
Assay [6] concerns the target Serine protease HTRA1 (Homo sapiens) (UniProt Q92743). Kind of assay: HTRA1 protease inhibitors, retest, confirmation, biochemical, fluorescence polarization (AID 540248;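 active = mean inhibition over three repeats above a set limit taken from the earlier primary screen, cut at about 37% in these data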;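 note: 0% = HTRA1 with DMSO and 100% = wells lacking HTRA1; inhibitors block probe binding so polarization drops and inhibition rises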). The conditions noted are these: recombinant HTRA1, FP-rhodamine activity-based probe, at 5.96 µM, stronger effect = higher value.
Assay [7] has as its target Protein-arginine deiminase type-4 (Homo sapiens) (UniProt Q9UM07). As to the kind of experiment: human PAD4 inhibitors, confirmation, biochemical, fluorescence polarization (AID 488796;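 active = mean inhibition across replicates above the hit cutoff set by the earlier primary screen, cut at about 15% in these data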;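 note: inhibitors block active-site labeling by the probe so polarization falls; 0% = PAD4 with probe and DMSO and 100% = probe without PAD4 enzyme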). The conditions noted are these: recombinant PAD4, RCA probe fluorescence polarization; at 6.36 µM; stronger effect = higher value.
Assay [8] deals with Toll-like receptor 9 (Homo sapiens) (UniProt Q9NR96). Kind of assay: TLR9-MyD88 association inhibitors, retest, confirmation, cell-based, CHO, BLA complementation, fluorescence, triplicate (AID 540250;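 active = mean inhibition across three repeats above about 21% taken from the earlier screen, limit read from the data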;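 note: blue over green emission ratio reports constitutive TLR9 MyD88 association via BLA complementation; 0% = DMSO vehicle wells and 100% = clavulanate BLA inhibitor wells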). To be noted: CCF4 FRET ratio, at 4.98 µM, stronger effect = higher value.
Assay [9] in a line: beta-lactamase reporter inhibitors in CHO cells, artefact control for TLR9-MyD88 binding inhibitor project, cell-based, fluorescence (AID 540251;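 active = mean inhibition above a 50% cutoff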;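 note: counterscreen of TLR9-MyD88 hits on CMV-driven BLA in CHO-K1 cells; 0% = DMSO alone and 100% = clavulanate blocking BLA; higher means less blue over green ratio so more BLA blockade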). To be noted: CHO-BLA cells, CCF4 FRET ratio, at 4.98 µM, stronger effect = higher value.
Assay [10] is described as follows: CHO cell viability loss – luminescence, single concentration, cytotoxicity control for TLR9-MyD88 binding inhibitor project (AID 588336; in the data active = inhibition above about 11%). To be noted: TLR9-MyD88 CHO cells cytotoxicity, at 4.98 µM, stronger effect = higher value.
The target of assay [11] is Receptor-interacting serine/threonine-protein kinase 2 (Homo sapiens) (UniProt O43353). As to the kind of experiment: NOD2-RIPK2 binding disruptors, retest, confirmation, fluorescence, CHO cells, BLA complementation, triplicate (AID 624370;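 active = mean inhibition across replicates above a set limit taken from the earlier primary screen, cut at about 21% in these data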;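 note: 0% = DMSO-only wells and the high end = clavulanate BLA-blocked wells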). To be noted: CCF4 FRET, at 4.98 µM, stronger effect = higher value.
Assay [12] is described as follows: beta-lactamase reporter inhibitors in CHO cells, confirmation, artefact control for NOD2-RIPK2 interaction inhibitor project, cell-based, CHO-K1 CMV-bla, CCF4 FRET, fluorescence (AID 624371;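 active = mean inhibition above the low-control mean inhibition plus three low-control SD, cut at about 11% in these data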;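 note: 0% = DMSO only wells and 100% = clavulanate high control wells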). To be noted: CCF4 FRET ratio, counterscreen, at 4.98 µM, stronger effect = higher value. Background: A counterscreen serves to expose hits that act by an unwanted route or on another target.

The target of assay [13] is Photoreceptor-specific nuclear receptor (Homo sapiens) (UniProt Q9Y5X4). As to the kind of experiment: NR2E3 agonist confirmation in cells, cell-based, luminescence, CHO-S two-hybrid (AID 624378;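 active = average inhibition above a cutoff equal to the mean inhibition of all tested compounds plus one SD, cut at about 70% in these data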;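 note: 0% = DMSO in NR2E3 cells and 100% = DMSO in cells lacking NR2E3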). To be noted: CHO-S mammalian two-hybrid NR2E3-NCOR, luciferase luminescence; at 3.98 µM; stronger effect = higher value.
Assay [14] can be described thus: GAL4-VP16 reporter modulators, confirmation, counter-screen for NR2E3 agonist project, cell-based, luminescence, CHO-S, high throughput (AID 624379;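 active = mean inhibition above a cutoff equal to the average over all tested compounds plus one standard deviation, cut at about 70% in these data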;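 note: luciferase from a UAS reporter driven by GAL4-VP16 transactivation; 0% = DMSO with VP16-transfected cells and 100% = DMSO with cells lacking VP16; higher means less reporter light so more repression of VP16 activity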). The conditions noted are these: CHO-S GAL4-VP16 luciferase reporter, at 3.98 µM, stronger effect = higher value.
A short description of assay [15]: Gal4-VP16 luciferase reporter inhibitors, counter-screen for COUP-TFII antagonist project, cell-based, luminescence, HEK293 (AID 687007; in the data active = inhibition above about 13%). To be noted: at 8.5 µM, stronger effect = higher value.
For assay [16], the target named is COUP transcription factor 2 (Homo sapiens) (UniProt P24468). As to the kind of experiment: NR2F2 transcriptional activity inhibitors, confirmation, cell-based, luciferase reporter, HEK293, triplicate (AID 687008;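 active = mean inhibition over three repeats above a set limit taken from the earlier primary screen, cut at about 38% in these data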;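 note: 100% = cells given the luciferase reporter alone without the COUP-TF2 vector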). To be noted: HEK293 NGFI-A luciferase reporter, luminescence; at 8.5 µM; stronger effect = higher value.

The other results are listed elsewhere or left out. Values without a mark were called inactive. Activity calls are given as the source filed them.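 Rule for the calls, unless noted: active = mean inhibition of the triplicate above the hit cutoff set for the earlier primary screen (cut at about 25% in these data); inactive = the rest.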

The inhibition is the change of the read-out against control, counted positive when it falls.

Sequence of Insulin-degrading enzyme (Homo sapiens) (P14735 whole entry, looked up): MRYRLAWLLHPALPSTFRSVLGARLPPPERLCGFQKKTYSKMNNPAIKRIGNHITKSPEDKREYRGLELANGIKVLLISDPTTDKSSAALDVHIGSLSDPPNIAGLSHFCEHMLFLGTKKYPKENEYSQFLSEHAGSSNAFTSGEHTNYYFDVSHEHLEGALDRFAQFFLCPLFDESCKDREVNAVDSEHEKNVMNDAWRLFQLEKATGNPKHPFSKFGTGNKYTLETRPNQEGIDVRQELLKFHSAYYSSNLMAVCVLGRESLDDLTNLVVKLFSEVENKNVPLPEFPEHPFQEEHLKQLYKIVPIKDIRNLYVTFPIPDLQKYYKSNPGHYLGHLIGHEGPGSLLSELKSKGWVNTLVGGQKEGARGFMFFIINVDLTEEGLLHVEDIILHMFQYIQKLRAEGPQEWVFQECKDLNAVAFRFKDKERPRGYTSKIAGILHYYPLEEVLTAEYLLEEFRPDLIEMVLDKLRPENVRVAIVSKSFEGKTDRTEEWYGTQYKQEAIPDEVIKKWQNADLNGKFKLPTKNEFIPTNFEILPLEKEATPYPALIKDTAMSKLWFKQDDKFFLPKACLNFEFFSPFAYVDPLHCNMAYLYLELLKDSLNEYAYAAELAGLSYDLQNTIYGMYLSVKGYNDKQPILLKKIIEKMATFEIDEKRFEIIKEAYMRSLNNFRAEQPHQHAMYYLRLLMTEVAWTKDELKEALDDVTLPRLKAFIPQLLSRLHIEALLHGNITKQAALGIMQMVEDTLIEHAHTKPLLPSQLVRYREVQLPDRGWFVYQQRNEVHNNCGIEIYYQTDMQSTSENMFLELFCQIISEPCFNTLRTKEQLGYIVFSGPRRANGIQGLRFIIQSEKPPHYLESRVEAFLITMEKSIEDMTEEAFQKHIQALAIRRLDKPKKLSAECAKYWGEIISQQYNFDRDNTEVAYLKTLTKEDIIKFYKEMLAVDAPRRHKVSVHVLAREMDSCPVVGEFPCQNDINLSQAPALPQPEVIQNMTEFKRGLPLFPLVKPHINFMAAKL
Sequence of Platelet-activating factor acetylhydrolase (Homo sapiens) (Q13093 whole entry, looked up): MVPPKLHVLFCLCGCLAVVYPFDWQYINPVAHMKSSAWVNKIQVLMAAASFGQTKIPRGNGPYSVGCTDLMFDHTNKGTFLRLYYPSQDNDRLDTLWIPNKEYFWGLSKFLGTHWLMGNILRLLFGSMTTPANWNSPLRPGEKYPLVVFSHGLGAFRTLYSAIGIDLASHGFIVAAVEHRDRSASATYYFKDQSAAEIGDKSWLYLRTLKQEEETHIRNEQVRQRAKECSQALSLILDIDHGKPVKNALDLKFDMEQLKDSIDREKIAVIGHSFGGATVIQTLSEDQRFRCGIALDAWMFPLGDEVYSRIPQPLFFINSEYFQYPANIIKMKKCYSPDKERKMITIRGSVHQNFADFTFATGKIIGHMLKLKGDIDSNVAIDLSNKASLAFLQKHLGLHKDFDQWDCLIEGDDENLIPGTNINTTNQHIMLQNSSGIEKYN
Sequence of Protein-arginine deiminase type-4 (Homo sapiens) (Q9UM07 whole entry, looked up): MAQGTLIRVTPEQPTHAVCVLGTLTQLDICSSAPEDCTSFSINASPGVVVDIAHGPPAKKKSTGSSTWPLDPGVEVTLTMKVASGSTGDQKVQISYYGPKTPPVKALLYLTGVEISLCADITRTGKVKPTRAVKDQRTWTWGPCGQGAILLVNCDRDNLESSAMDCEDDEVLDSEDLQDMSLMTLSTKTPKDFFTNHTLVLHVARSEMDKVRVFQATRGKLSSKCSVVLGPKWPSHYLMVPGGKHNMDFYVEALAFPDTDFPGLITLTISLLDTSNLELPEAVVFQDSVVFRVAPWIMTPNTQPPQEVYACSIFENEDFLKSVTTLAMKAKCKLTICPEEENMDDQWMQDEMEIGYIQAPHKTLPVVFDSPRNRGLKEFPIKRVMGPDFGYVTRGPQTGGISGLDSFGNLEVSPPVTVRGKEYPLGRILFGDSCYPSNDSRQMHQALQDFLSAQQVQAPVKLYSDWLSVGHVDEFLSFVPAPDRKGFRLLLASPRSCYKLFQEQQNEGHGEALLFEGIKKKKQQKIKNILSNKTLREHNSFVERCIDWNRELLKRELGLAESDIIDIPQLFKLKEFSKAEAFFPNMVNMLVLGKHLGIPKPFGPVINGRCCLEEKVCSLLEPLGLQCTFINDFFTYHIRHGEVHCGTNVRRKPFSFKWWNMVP
Sequence of Receptor-interacting serine/threonine-protein kinase 2 (Homo sapiens) (O43353 whole entry, looked up): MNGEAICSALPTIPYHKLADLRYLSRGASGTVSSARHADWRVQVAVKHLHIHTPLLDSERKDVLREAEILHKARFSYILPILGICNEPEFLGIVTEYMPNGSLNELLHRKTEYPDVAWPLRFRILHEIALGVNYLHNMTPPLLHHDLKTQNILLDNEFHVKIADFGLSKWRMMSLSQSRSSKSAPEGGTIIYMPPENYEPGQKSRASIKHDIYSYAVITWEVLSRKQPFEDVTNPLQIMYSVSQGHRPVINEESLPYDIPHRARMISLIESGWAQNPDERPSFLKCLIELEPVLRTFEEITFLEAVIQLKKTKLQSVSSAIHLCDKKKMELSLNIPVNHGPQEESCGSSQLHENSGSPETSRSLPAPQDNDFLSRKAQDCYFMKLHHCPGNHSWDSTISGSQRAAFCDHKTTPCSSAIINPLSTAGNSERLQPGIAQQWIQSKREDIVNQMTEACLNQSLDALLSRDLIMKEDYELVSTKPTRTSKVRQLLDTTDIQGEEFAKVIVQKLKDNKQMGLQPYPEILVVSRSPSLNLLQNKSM
Sequence of Oxysterols receptor LXR-beta (Homo sapiens) (P55055 whole entry, looked up, the tested form may be a part): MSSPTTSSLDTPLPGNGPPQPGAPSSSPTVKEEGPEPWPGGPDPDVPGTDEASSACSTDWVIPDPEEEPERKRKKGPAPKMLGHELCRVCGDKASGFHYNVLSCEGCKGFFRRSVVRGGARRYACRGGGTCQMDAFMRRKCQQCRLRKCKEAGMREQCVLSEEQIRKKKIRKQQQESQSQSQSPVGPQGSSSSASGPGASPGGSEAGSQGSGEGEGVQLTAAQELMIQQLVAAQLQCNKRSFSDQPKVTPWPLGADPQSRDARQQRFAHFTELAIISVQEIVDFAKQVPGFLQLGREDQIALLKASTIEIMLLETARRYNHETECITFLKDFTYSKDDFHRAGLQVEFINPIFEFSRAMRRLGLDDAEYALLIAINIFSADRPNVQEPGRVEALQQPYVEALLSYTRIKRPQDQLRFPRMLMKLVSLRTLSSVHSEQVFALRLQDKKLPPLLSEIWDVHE
Sequence of Toll-like receptor 9 (Homo sapiens) (Q9NR96 whole entry, looked up): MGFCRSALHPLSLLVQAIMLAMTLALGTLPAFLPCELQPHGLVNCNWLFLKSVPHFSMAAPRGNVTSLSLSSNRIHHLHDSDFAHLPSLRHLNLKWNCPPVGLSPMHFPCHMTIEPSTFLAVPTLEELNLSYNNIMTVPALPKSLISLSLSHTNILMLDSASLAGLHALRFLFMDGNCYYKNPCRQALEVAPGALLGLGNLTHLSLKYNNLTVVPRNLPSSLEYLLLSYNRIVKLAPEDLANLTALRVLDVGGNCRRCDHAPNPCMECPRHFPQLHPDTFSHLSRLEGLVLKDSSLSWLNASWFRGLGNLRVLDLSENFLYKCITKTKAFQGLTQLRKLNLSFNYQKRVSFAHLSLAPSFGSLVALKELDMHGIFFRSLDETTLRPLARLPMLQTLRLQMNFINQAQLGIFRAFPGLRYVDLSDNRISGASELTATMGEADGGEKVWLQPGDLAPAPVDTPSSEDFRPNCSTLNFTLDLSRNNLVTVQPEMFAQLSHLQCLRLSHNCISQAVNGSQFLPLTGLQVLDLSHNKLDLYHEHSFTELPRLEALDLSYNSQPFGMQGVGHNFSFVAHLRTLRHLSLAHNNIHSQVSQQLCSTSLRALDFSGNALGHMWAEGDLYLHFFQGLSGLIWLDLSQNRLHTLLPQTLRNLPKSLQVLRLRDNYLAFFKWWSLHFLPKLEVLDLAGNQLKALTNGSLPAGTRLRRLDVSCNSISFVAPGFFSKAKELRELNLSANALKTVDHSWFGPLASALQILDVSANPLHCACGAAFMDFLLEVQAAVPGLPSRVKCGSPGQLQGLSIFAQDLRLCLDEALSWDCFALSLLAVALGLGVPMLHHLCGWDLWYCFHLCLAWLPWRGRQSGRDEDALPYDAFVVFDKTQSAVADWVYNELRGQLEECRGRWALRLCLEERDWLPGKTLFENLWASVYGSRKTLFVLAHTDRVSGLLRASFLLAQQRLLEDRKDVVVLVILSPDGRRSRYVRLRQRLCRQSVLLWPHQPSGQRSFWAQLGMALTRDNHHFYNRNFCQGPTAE
Sequence of Photoreceptor-specific nuclear receptor (Homo sapiens) (Q9Y5X4 whole entry, looked up, the tested form may be a part): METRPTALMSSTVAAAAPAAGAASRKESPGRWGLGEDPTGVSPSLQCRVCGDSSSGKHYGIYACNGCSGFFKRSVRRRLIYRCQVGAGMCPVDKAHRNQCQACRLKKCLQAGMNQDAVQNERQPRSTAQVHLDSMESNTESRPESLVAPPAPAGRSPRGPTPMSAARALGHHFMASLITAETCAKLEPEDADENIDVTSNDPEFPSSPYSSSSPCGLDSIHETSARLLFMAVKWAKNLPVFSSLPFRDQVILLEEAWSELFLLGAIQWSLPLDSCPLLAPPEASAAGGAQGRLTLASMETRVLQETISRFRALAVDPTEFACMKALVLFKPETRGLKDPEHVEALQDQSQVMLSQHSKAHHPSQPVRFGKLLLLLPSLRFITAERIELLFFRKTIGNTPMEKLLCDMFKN
Sequence of COUP transcription factor 2 (Homo sapiens) (P24468 whole entry, looked up): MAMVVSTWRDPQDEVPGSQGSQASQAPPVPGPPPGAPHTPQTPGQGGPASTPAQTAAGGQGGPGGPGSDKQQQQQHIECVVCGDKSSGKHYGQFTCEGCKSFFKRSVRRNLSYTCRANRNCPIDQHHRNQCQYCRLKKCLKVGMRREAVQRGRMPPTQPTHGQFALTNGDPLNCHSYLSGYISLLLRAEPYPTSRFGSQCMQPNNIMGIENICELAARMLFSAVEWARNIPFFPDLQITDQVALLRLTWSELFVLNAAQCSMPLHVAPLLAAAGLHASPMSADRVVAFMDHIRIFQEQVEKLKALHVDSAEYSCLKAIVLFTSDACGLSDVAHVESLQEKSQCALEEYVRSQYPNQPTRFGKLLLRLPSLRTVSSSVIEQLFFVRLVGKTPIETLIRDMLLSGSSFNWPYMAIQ

Turning to `COc1ccc(N=C(C)c2sc3ccccc3c2O)cc1`, the values for the inhibition in assay [1] and in assay [2] were 56.1% (active) and 15.2%, respectively. For the same molecule, the activation in assay [3] is 18.6% (active); in [4] it was 0.76%.

With `CC(C)C1N=C2c3ccccc3N=C(SCC(=O)c3ccc(O)c(O)c3)N2C1=O` (stereo not given), the inhibition was 54.5% (active) in assay [5] and 57% (active) in assay [6].

`CN(C)c1ccc(/C=C2\NC(=S)N(Cc3ccccc3)C2=O)cc1`: the values for the inhibition in [1] and in assay [2] were 135% (active) and 24.2% (active), respectively.

In the case of `O=C(CCC1CCCCC1)Nc1cc(C(F)(F)F)ccc1N1CCOCC1`, the inhibition in assay [5] was 6.87%.

Take `Cc1cc(C(=O)CSc2nc(N)cc(=O)[nH]2)c(C)n1-c1cccc(F)c1`: the inhibition in assay [5] was 51.8% (active).

Consider `N#C/C(=C\c1ccc(N2CCOCC2)o1)C(=O)N1CCOCC1`, for which the values for the inhibition in assay [1] and in [2] were 14.7% and 8.42%, respectively.

For `COc1cccc(CNC(=O)CCC2CCCN(C(=O)c3ccc(F)c(Cl)c3)C2)c1` (stereo not given), the inhibition in assay [5] was 17.2%.

Regarding `CN(C)S(=O)(=O)c1cccc(-c2nn(-c3ccccc3)cc2/C=C2\SC(=S)N(CC(=O)O)C2=O)c1`, the inhibition in [5] was 40.4% (active); in assay [7], 2.15%.

Take `OC(CNCC1CCCO1)Cn1c2ccc(Br)cc2c2cc(Br)ccc21` (stereo not given): the inhibition in assay [5] was 37.2% (active).

Turning to `CC1(OC(=O)C2CCCC2)C(=O)C=C2C=C(c3ccc(C#N)cc3)OC=C2C1=O` (stereo not given), the inhibition in assay [5] is 53.2% (active).

Take `Nc1c(C(=O)c2cccs2)sc2nsc(SCCN3CCCCC3)c12`: the inhibition was 54.9% (active) in [1]; 18.4% in assay [2]; 31.7% (active) in [8]; 27.5% in assay [9]; 10.9% (active) in assay [10]; 19.8% in assay [11]. In addition, in assay [12], the inhibition was 36.9% (active).

Regarding `Cc1ccc(-c2noc(CSc3nnc(-c4ccncc4)n3-c3ccc(F)cc3)n2)cc1`, the inhibition in [5] is 1.52%.

As for `O=C(O)C(c1ccccc1)N1C(=O)/C(=C\c2ccc(-c3cccc(Cl)c3)o2)SC1=S` (stereo not given), the inhibition in assay [5] was 55.4% (active).

For `COc1ccc(C(=O)NC(=S)Nc2ccccc2N2CCN(S(C)(=O)=O)CC2)cc1OC`, in assay [5], the inhibition was -1.51%.

As for `Fc1ccc2[nH]c3c(N4CCSCC4)ncnc3c2c1`, the inhibition is 7.91% in assay [1]; 49.2% (active) in [2]; 84.4% (active) in assay [13]; 63.2% in assay [14]; 4.31% in [15]; 48% (active) in assay [16].

Take `COC(=O)c1cc(S(=O)(=O)Nc2ccc(C)c(F)c2)c[nH]1`: the inhibition in [5] was 24.1%.

On to `COCC(C)NC(=O)c1ccc(-n2nc(C(F)(F)F)cc2-c2cccs2)cc1` (stereo not given), for which, in [5], the inhibition is 23.6%.

For the molecule `CC(=O)N1CCN(C(=O)c2cc(-c3ccc(C)o3)nc3ccccc23)CC1`, the inhibition in [5] is 5.07%.

As to `Oc1ccc(N=Nc2nccs2)c(O)c1`, in [5], the inhibition was 5.09%.

On to `O=C(Nc1nc(-c2ccco2)c(-c2ccco2)s1)c1ccco1`, for which the inhibition in assay [5] was 17.3%.

On to `Cc1ccc(-n2c(C)cc(/C=C(\C#N)C(=O)NCC3CCCO3)c2C)cc1` (stereo not given), for which, in assay [5], the inhibition is 63.7% (active).

For the molecule `CCc1ccc(CN(C)C(=O)CCc2nnc(-c3ccc(-c4ccccc4)cc3)o2)nc1`, the inhibition in [5] is 11.8%.

These data come from PubChem BioAssay.
